From PubChem
Fluor 339 460 = intrinsic fluorescence of library compounds, ex339/em460 – biochemical, MLSMR library, data from DPM-DC assay, artefact control, profiling panel | 65,000 tested, 5.5% active | fluorescence fold increase at 10 µM | compound autofluorescence, ex339/em460 nm, NADH buffer; stronger effect = higher value; 1 = no-compound wells, NADH background;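 active = at 10 µM, mean starting fluorescence two-fold or more over control wells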;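 also: signal is the first read of a kinetic run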
NADH coupling = inhibition of NAD/NADH coupling enzymes, library profiling; coupled PK/LDH NADH assays, four targets; IC50, µM (highest dose often 10 µM); 65,000 tested, 0.02% active; AID 774;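 active = single-dose screening hits from any of four coupled enzyme assays that gave an IC50 when retested across doses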;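 also: the DPM-DC format reads NADH fluorescence rather than 340 nm absorbance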
PMK inhibit = blocks S. pneumoniae phosphomevalonate kinase | purified PMK, PK/LDH-coupled NADH absorbance 340 nm | inhibition, % at 10 µM | 65,000 tested, 0.49% active | AID 539;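 active = top-ranked compounds by inhibition in the single 10 µM screen, taking a fixed number of the strongest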
Spn MK inh = blocks S. pneumoniae mevalonate kinase. purified MK, PK/LDH-coupled NADH absorbance 340 nm. 65,000 tested, 0.48% active. inhibition, % at 10 µM;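 active = ranked among the strongest by inhibition in the single 10 µM screen, a fixed top-ranked set picked for dose follow-up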
A340 absorber = compound absorbs light at 340 nm; compound absorbance at 340 nm, fold over control; fold change at 10 µM; 65,000 tested, under 10 active; AID 708;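 active = at 10 µM dose, initial 340 nm absorbance at least 2 fold that of control wells; inactive = change under 2 fold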;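 also: initial absorbance extrapolated from kinetic A340 decline of NADH oxidation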
Spn DPM-DC inh = blocks S. pneumoniae diphosphomevalonate decarboxylase; AID 556; purified DPM-DC, PK/LDH coupled NADH fluorescence; 65,000 tested, 0.49% active; calls only at 10 µM;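 active = the 320 compounds with the highest percent inhibition in the single-dose primary screen, excluding strongly autofluorescent ones, cut at about 32% in these data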;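 also: kinetic rate of NADH fluorescence loss reporting ADP formed by the decarboxylase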
A number is an active result. Sampled rows, rich in hits. Any-hit rate of the full collection: about 6.5%.

CCCCNc1cc(NC(C)=O)cc2cc(OC)c(OC)cc12 was read as Fluor 339 460 2.13, NADH coupling inactive, PMK inhibit inactive, Spn MK inh inactive and A340 absorber inactive.
CC(=O)Nc1ccc(S(=O)(=O)N2CCN(c3nc(NC4CCCC4)c4ccccc4n3)CC2)cc1 was read as Fluor 339 460 2.2, NADH coupling inactive, PMK inhibit inactive, Spn MK inh inactive and A340 absorber inactive.
For Cc1c(-n2cc(C(=O)O)c(=O)c3cc(F)c(N4CCCC4)c(F)c32)c(=O)n(-c2ccccc2)n1C the results were Fluor 339 460 inactive, NADH coupling inactive, PMK inhibit inactive, Spn MK inh inactive, A340 absorber inactive and Spn DPM-DC inh inactive.
Screening CCS(=O)(=O)NCc1csc(C)n1 returned Fluor 339 460 inactive, NADH coupling inactive, PMK inhibit inactive, Spn MK inh inactive, A340 absorber inactive and Spn DPM-DC inh inactive.
For Cc1cccc(Cc2c(C)nc3c(C(=O)NCc4ccco4)cnn3c2C)c1 the results were Fluor 339 460 3.85, NADH coupling inactive, PMK inhibit inactive, Spn MK inh inactive, A340 absorber inactive and Spn DPM-DC inh inactive.
For C=CCn1c(=N)c(C(=O)NCCCOC)cc2c(=O)n3cc(C)ccc3nc21 the results were Fluor 339 460 3.8, NADH coupling inactive, PMK inhibit inactive, Spn MK inh inactive and A340 absorber inactive.
For COC(=O)c1ccc(C)c(NS(=O)(=O)c2ccc(OC)cc2)c1 the results were Fluor 339 460 inactive, NADH coupling inactive, PMK inhibit inactive, Spn MK inh inactive, A340 absorber inactive and Spn DPM-DC inh inactive.
For O=C(c1cccn2c(=O)c3ccccc3nc12)N1CCN(c2ccccn2)CC1 the results were Fluor 339 460 inactive, NADH coupling inactive, PMK inhibit inactive, Spn MK inh inactive, A340 absorber inactive and Spn DPM-DC inh inactive.
`CCS(=O)(=O)NCCc1csc(C)n1` gave Fluor 339 460 inactive, NADH coupling inactive, PMK inhibit inactive, Spn MK inh 77, A340 absorber inactive and Spn DPM-DC inh inactive.
Screening O=C(Nc1cccc(S(=O)(=O)c2cccc(NC(=O)C3CC3)c2)c1)C1CC1 returned Fluor 339 460 inactive, NADH coupling inactive, PMK inhibit inactive, Spn MK inh inactive, A340 absorber inactive and Spn DPM-DC inh inactive.
`Fc1cccc(Nc2ncnc3c2cnn3-c2ccccc2)c1` gave Fluor 339 460 inactive, NADH coupling inactive, PMK inhibit inactive, Spn MK inh inactive, A340 absorber inactive and Spn DPM-DC inh inactive.
Cc1nn2c(N3CCCC3)cc(C(C)C)nc2c1-c1ccccc1 was read as Fluor 339 460 2.14, NADH coupling inactive, PMK inhibit inactive, Spn MK inh inactive, A340 absorber inactive and Spn DPM-DC inh inactive.
Screening COc1ccc(OC)c(-n2c(SCC(=O)NCc3ccco3)nnc2-c2c[nH]c3ccccc23)c1 returned Fluor 339 460 inactive, NADH coupling inactive, PMK inhibit inactive, Spn MK inh inactive, A340 absorber inactive and Spn DPM-DC inh inactive.
Screening C=CCOC(=O)COc1ccc2c(C)c(CC)c(=O)oc2c1 returned Fluor 339 460 3.9, NADH coupling inactive, PMK inhibit inactive, Spn MK inh inactive and A340 absorber inactive.
For OCCNc1ncnc2c1ncn2Cc1ccccc1 the results were Fluor 339 460 inactive, NADH coupling inactive, PMK inhibit inactive, Spn MK inh inactive, A340 absorber inactive and Spn DPM-DC inh inactive.
CCCn1c(=S)[nH]c2cc(C(=O)NCC3CCCO3)ccc2c1=O (centres undefined) was read as Fluor 339 460 inactive, NADH coupling inactive, PMK inhibit inactive, Spn MK inh inactive, A340 absorber inactive and Spn DPM-DC inh inactive.
Screening c1ccc(C(c2nnnn2C2CCCCC2)N2CCc3ccccc3C2)nc1 (centres undefined) returned Fluor 339 460 4, NADH coupling inactive, PMK inhibit inactive, Spn MK inh inactive, A340 absorber inactive and Spn DPM-DC inh inactive.
Screening COC(=O)c1ccc(CC(=O)c2c(C)cc(O)cc2O)o1 returned Fluor 339 460 inactive, NADH coupling inactive, PMK inhibit inactive, Spn MK inh inactive, A340 absorber inactive and Spn DPM-DC inh inactive.
Cc1ccc(-c2nc3c(=O)n(C)c4ccccc4c3o2)cc1 was read as Fluor 339 460 4.65, NADH coupling inactive, PMK inhibit inactive, Spn MK inh inactive and A340 absorber inactive.
Screening O=S1(=O)C=CC(N2CCOCC2)C1 (centres undefined) returned Fluor 339 460 inactive, NADH coupling inactive, PMK inhibit inactive, Spn MK inh inactive, A340 absorber inactive and Spn DPM-DC inh inactive.
